The panel holds about 83,000 compounds, 20% with a hit somewhere; the sample as a whole holds those more often.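 Assay: single dose, 48 h. Readout: percent growth (0 = no net growth; negative = cell death). Active: <10.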 Activity calls are given as the source filed them.
What was measured:
Test in all cases: NCI-60 one-dose screen, 48 h (100 = growth as untreated, 0 = no growth, -100 = all killed)
Conditions in all cases: 10 µM unless noted
[1] = test system: EKVX NSCLC
[2] = test system: SN12C renal
[3] = test system: UO-31 renal
[4] = test system: TK-10 renal
[5] = test system: ACHN renal
[6] = test system: CAKI-1 renal
[7] = test system: A498 renal
[8] = test system: CCRF-CEM leukemia
[9] = test system: MOLT-4 leukemia
[10] = test system: RPMI-8226 leukemia
[11] = test system: OVCAR-8 ovarian
[12] = test system: OVCAR-5 ovarian
[13] = test system: OVCAR-4 ovarian
[14] = test system: SK-OV-3 ovarian
[15] = test system: IGROV1 ovarian
[16] = test system: OVCAR-3 ovarian
[17] = test system: HS 578T breast
[18] = test system: NCI/ADR-RES ovarian
[19] = test system: SR leukemia

Measured: growth

COc1ccc(-c2c(N)n[nH]c2-c2ccc(Cl)cc2O)cc1OC
inactive: [1] 109% | [2] 52.4% | [3] 74% | [4] 102% | [5] 96.1% | [6] 90.5% | [7] 86.6% | [8] 69.1% | [9] 107% | [10] 74.5% | [11] 87.1% | [12] 72.6% | [13] 94.1% | [14] 102% | [15] 92.3% | [16] 95.6% | [17] 89.2% | [18] 90.4%

COC(=O)[C@]12CC[C@@H](C)[C@H](C)[C@@H]1C1=CC[C@@H]3[C@@]4(C)C(C=O)=C[C@@](C)(COC(=O)/C=C/c5ccccc5)[C@@H]4[C@H](O)C[C@@]3(C)[C@]1(C)CC2
inactive: [1] 26.9% | [4] 26% | [6] 15% | [7] 19.6% | [8] 16.4% | [13] 21.4% | [14] 18.6% | [15] 23.9% | [18] 17.9%
active: [2] 3.47% | [3] 3.64% | [5] -14.7% | [19] -6.65% | [10] 1.62% | [11] 9.9% | [12] 7.64% | [16] -75.9% | [17] -8.26%

NC(N)=Nc1nc2ccccc2n2c1nc1ccccc12
active: [9] 7.99%
inactive: [1] 36.3% | [2] 28.3% | [3] 34.3% | [4] 46.2% | [5] 11.7% | [6] 23.2% | [7] 52.5% | [8] 25.7% | [11] 25.5% | [12] 54.3% | [13] 36% | [14] 32.9% | [15] 20.3% | [16] 43.3% | [17] 43.8% | [18] 63.1%

COc1cc(C2CC(c3cc(OC)c(OCCCOc4ccc(-n5c(/C=C/c6ccccc6)nc6ccccc6c5=O)cc4)c(OC)c3)=NO2)cc(OC)c1OC (stereo unspecified)
inactive: [1] 118% | [2] 127% | [3] 86.7% | [4] 139% | [5] 91.3% | [6] 115% | [7] 123% | [8] 76.6% | [9] 86% | [11] 104% | [12] 105% | [13] 87% | [14] 114% | [16] 118% | [17] 108% | [18] 107%
active: [10] -9.38%

N=C1C(c2nc(-c3ccc(Br)cc3)cs2)=C(O)CN1CC1CCCO1 (stereo unspecified)
inactive: [1] 98.7% | [2] 111% | [3] 20.8% | [4] 135% | [5] 88% | [6] 90.4% | [7] 96.4% | [9] 70.3% | [19] 38.9% | [10] 48.5% | [11] 52.7% | [12] 89.2% | [13] 75% | [14] 113% | [15] 46.2% | [16] 105% | [17] 89% | [18] 76.3%

Cc1nn(-c2ccccc2)c2nc3c(c(-c4ccc(Cl)cc4)c12)CNC1(CCSCC1)N3
inactive: [2] 108% | [3] 94.9% | [4] 107% | [5] 103% | [6] 95.4% | [7] 89.1% | [8] 118% | [19] 96.8% | [10] 109% | [11] 105% | [12] 98.2% | [13] 98.9% | [14] 98.9% | [15] 99.1% | [16] 104% | [17] 99.8% | [18] 97.3%

NC(=N\N=C/c1ccccc1[N+](=O)[O-])/C(N)=N\N=C/c1ccccc1[N+](=O)[O-]
inactive: [2] 108% | [4] 99.6% | [5] 109% | [6] 95.2% | [7] 85.9% | [9] 113% | [19] 107% | [10] 88.2% | [11] 109% | [12] 109% | [13] 111% | [14] 102% | [15] 136% | [16] 116% | [17] 100% | [18] 114%

O=[N+]([O-])c1ccc(C2CC(c3ccccc3)=Nc3ccccc3S2)cc1 (stereo unspecified)
active: [10] -6.89%
inactive: [1] 112% | [2] 103% | [3] 56.4% | [5] 103% | [6] 93.6% | [7] 114% | [8] 73.2% | [19] 30.9% | [11] 94.9% | [12] 113% | [13] 93.5% | [14] 100% | [15] 58.7% | [16] 83.9% | [17] 93.3% | [18] 95.1%

COc1ccc(-c2cc(-c3cc(OC)ccc3OC)nc(SCC(=O)c3ccccc3)c2C#N)cc1
inactive: [1] 100% | [2] 93.7% | [3] 81.9% | [4] 114% | [5] 91.6% | [6] 95.3% | [7] 93.9% | [8] 111% | [19] 83.3% | [10] 105% | [11] 96.6% | [12] 103% | [13] 91.8% | [14] 86.7% | [15] 97.3% | [16] 108% | [17] 97.3% | [18] 93.1%

COc1ccc2[nH]c(O)c(C(=Nc3ccc(N(C)C(=O)CN4CCN(C)CC4)cc3)c3ccccc3)c2c1
active: [7] -11.3% | [14] 5.77% | [17] -16.8%
inactive: [1] 52.3% | [2] 20% | [4] 51.8% | [5] 25.3% | [6] 24.6% | [8] 23.2% | [9] 14.6% | [10] 38.8% | [11] 43.9% | [12] 49.2% | [13] 47.1% | [15] 22.5% | [16] 75.9% | [18] 82.2%

Cc1ccc(Nc2nc(N)nc(CSCC(=O)NN)n2)cc1
inactive: [1] 102% | [2] 94.6% | [3] 88.2% | [4] 115% | [5] 101% | [6] 89.8% | [7] 77.7% | [19] 87% | [10] 101% | [11] 103% | [12] 103% | [13] 93.7% | [14] 101% | [15] 99.5% | [16] 105% | [17] 90.9% | [18] 104%

Cc1nn(-c2ccccc2)c(Cl)c1/C=C(/NC(=O)c1ccccc1)c1nc2ccccc2[nH]1
inactive: [2] 91.2% | [4] 106% | [5] 92.4% | [6] 84.1% | [7] 88.2% | [8] 86.5% | [9] 79.9% | [10] 91.6% | [11] 102% | [13] 106% | [14] 95.4% | [15] 96.8% | [16] 120% | [17] 115% | [18] 101%

C[C@@H]1N=C(c2ccc3ccccc3n2)Nc2nc3ccccn3c2C1=O
inactive: [2] 95.6% | [3] 70.1% | [4] 142% | [5] 85.7% | [6] 82.1% | [7] 108% | [8] 115% | [9] 100% | [10] 93.8% | [11] 101% | [12] 106% | [13] 89.5% | [15] 66.3% | [16] 109% | [17] 97.7% | [18] 93.6%

CNC(=O)NCC1OC(n2cnc3c(NC(=O)Nc4ccccc4)ncnc32)C(O[Si](C)(C)C(C)(C)C)C1CC(=O)N(C)OC (stereo unspecified)
inactive: [1] 21.4% | [2] 16.8% | [5] 11.4% | [6] 43% | [7] 45.6% | [11] 20.4% | [12] 44.1% | [13] 19% | [14] 40.7% | [18] 54.4%
active: [3] -6.83% | [4] 7.05% | [9] -11.7% | [19] -56% | [10] -75.4% | [15] -36.6% | [16] 7.61% | [17] 3.64%

COc1ccc(-c2nc(SCCC(C)C)nc(N/N=C\c3cccc(Cl)c3)c2C#N)cc1
inactive: [1] 77.3% | [2] 41.9% | [3] 48.9% | [4] 47.1% | [5] 17.9% | [6] 61% | [7] 42.5% | [8] 50% | [9] 74.7% | [11] 57.7% | [12] 84.3% | [14] 84% | [15] 76.2% | [16] 38.5% | [17] 20.7% | [18] 79.2%
active: [13] -13.4%

COc1cc(/C=N/n2c(CN3CCOCC3)nc3ccccc3c2=O)cc(OC)c1OC
inactive: [1] 107% | [2] 101% | [3] 87.7% | [5] 103% | [6] 100% | [7] 81.8% | [8] 104% | [9] 103% | [10] 107% | [11] 96.1% | [12] 97.4% | [13] 104% | [14] 103% | [15] 98.3% | [16] 106% | [17] 105% | [18] 101%

COc1ccccc1CNCCCN1C(=O)c2ccc3c4c(ccc(c24)C1=O)C(=O)N(CCCNCCCCN)C3=O
active: [2] -39.3% | [5] 7.77% | [7] -52% | [9] 0.762% | [19] 5.25% | [10] -8.59% | [11] -7.98% | [12] -12.4% | [13] -84.9% | [15] 8.53% | [16] -1.35% | [17] -7.25%
inactive: [3] 11.2% | [6] 33.7% | [14] 14.2% | [18] 42.5%

O=C(COc1ccc(/C=C2\Oc3ccccc3C2=O)cc1)c1ccc(Cl)cc1
inactive: [1] 98.8% | [2] 103% | [3] 110% | [4] 120% | [5] 104% | [6] 81.8% | [7] 112% | [9] 87.9% | [19] 90.8% | [10] 111% | [11] 105% | [12] 97.4% | [13] 115% | [14] 105% | [16] 96.6% | [17] 112% | [18] 110%
